Source: PubChem BioAssay (National Center for Advancing Translational Sciences (NCATS))
This is one part of a sample in which hits are shown more often than they occur.
Mito fusion act: blocks mitochondrial division or promotes mitochondrial fusion; S. cerevisiae fusion-defective mutant growth rescue, CellTiterGlo 48 h; Potency, µM (doses to about 46.1 µM), hits mostly activators; hit rate 0.23% among 320,000; AID 485298; further: nearly all actives have a fitted effect of over 45% in size
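S. cerevisiae fusion-defective temperature-sensitive mutants (e.g. fzo1-1, mgm1-5) grown 48 h at 37C in YPEG (ethanol/glycerol non-fermentable) medium with 23 nl compound per well; growth rescue read as CellTiterGlo luminescence.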
S-ASM inh: inhibitors of human secretory acid sphingomyelinase; placental ASM, HMU-PC fluorogenic substrate, 60 min; AID 504937; P17405; Potency, µM (highest dose often 57.5 µM), usual class: inhibitors; hit rate 0.006% among 340,000
Target sequence (P17405 47-631 limits assumed): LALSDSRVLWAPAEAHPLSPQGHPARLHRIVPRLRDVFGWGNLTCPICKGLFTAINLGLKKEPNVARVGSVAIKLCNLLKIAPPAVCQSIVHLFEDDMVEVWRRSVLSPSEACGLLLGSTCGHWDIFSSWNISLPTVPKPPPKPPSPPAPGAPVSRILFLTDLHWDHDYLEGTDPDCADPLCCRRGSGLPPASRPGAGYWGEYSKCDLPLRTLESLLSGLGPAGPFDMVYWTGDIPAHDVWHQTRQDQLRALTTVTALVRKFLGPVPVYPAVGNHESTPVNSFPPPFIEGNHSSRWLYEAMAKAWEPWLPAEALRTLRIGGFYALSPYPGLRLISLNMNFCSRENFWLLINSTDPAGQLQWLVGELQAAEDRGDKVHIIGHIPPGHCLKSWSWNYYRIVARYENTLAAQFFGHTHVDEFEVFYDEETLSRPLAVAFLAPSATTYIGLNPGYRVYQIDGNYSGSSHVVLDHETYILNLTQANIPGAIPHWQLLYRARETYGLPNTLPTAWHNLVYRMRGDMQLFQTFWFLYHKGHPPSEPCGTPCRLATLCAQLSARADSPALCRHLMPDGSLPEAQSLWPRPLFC
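Human placenta-derived ASM preincubated with compound 10 min at room temperature, then reacted with 9 uM (final) fluorogenic HMU-PC substrate for 60 min at 37 C. Stop solution raises pH to 10; fluorescence read at Ex 386/Em 447 nm.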
mIDH1 inhibitor: inhibitors of human mutant IDH1 R132H. O75874. IDH1-R132H enzyme, NADPH consumption, diaphorase/resazurin fluorescence. Potency, µM (highest dose often 76.6 µM), hits mostly inhibitors. hit rate 0.093% among 390,000. AID 602179; further: nearly all actives have a fitted effect of over 65% in size
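IDH1-R132H (0.5 ug/mL) preincubated 30 min with compound, then NADPH (0.016 mM) and alpha-KG (2 mM) added; 80 min at RT, pH 7.5. Remaining NADPH coupled via diaphorase/resazurin to fluorescence (540/590 nm); concentration-response curves normalized to no-enzyme control.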
RGS4 inhibitor: human RGS4 inhibition; P49798; Transcreener GDP fluorescence polarization, RGS4-accelerated GTP hydrolysis; Potency, µM (doses to about 114 µM), actives largely listed as inhibitors; hit rate 0.039% among 390,000; AID 504845; further: nearly all actives have a fitted effect of over 75% in size
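MLSMR compounds (23 nl, pin-transferred) preincubated 10 min at room temperature with a 500nM (2x) first reagent, then RGS4 at 900nM (2x) plus Transcreener GDP mix added; fluorescence polarization (620/688 nm) read before and after 90 min at 30 °C.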
LDHA block: blocks human lactate dehydrogenase A. activity change, % (values are at about 110 or 230 µM). purified LDHA, NADH/diaphorase-resazurin fluorescence; stronger effect = lower value. hit rate 0.15% among 480,000; in the data active means activity change below about -30%; inconclusive means mostly about -25% to -30%
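Remaining NADH was detected by diaphorase (0.133 mg/mL) converting 37 µM resazurin to fluorescent resorufin, read at 0 and 20 minutes. The preceding 5-minute room-temperature reaction used 2 nM LDHA, 0.2 mM sodium pyruvate and 0.06 mM NADH at pH 7.4.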
ClpP mod: qHTS Assay for Activators of ClpP; AID 651965, 2013; hit rate 1.9% among 340,000; purified B. subtilis ClpP, FRET peptide cleavage, 20 min; ATP-dependent Clp protease proteolytic subunit (Bacillus subtilis (strain 168)), P80244; Potency, µM (titrated, usually from 57.5 µM); active means well fitted falling curve with a large enough effect; inconclusive means small, poorly fitted or top-dose-only effect; inactive means no such curve, though single readings can be large or run the other way; further: the source files actives as falling curves though it sought activators and does not explain the sign; nearly all actives have a fitted effect of over 65% in size
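ClpP 10 microg/mL final, pH 8 Tris/KCl buffer with BSA, glycerol, Tween-20; compound pinned in; FRET-FV substrate; RT 20 min; Ex320/Em430; ΔFRET vs ADEP 5.8 microM, DMSO, no enzyme.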
Numbers stand for hits; n = inactive; u = inconclusive; x = no result shown; [ ] = dose if it differs, or a comment. Unless noted, the call rests on the fitted dose curve; in most records, active means well fitted curve in the direction sought with a large enough effect; inconclusive means small, poorly fitted or top-dose-only effect, or another doubt; inactive means no such curve, though single readings can be large; an effect the other way counts as inactive or inconclusive.

SMILES	Mito fusion act	S-ASM inh	mIDH1 inhibitor	RGS4 inhibitor	LDHA block	ClpP mod
COc1ccc(S(=O)(=O)NCc2ccco2)cc1C(=O)N1CCOCC1	n	n	n	n	n	x
CCC(CO)Nc1ncnc2c1cnn2-c1ccc(C)cc1 (stereo not given)	x	x	n	n	n	28µM
Fc1ccccc1N1CC(c2ccccc2)C(c2cccs2)=N1 (stereo not given)	n	n	n	n	n	16µM
COc1cccc(-c2nc(SCC(=O)NC3CCCC3)c(-c3ccccc3)[nH]2)c1	x	x	n	n	n	32µM
CCOC(=O)c1[nH]c2ccc(OC)cc2c1NC(=O)CCN1CCCC(C)C1 (stereo not given)	n	n	n	n	n	32µM
CC(=O)N/C(=C/c1ccccc1)C(=O)OC(C)C(=O)NC(C)c1ccc(Cl)cc1Cl (stereo not given)	x	x	x	x	n	x
COc1cccc(CNCc2cccn2-c2nnc(N3CCN(C)CC3)s2)c1OC	x	x	x	x	n	x
O=C(NCc1ccccc1)c1ccccc1NS(=O)(=O)c1ccc2[nH]c(=O)[nH]c2c1	x	x	x	x	n	x
COc1cccc(N2CCN(C(=O)Cn3nc(C)n4c(cc5c(OC)cccc54)c3=O)CC2)c1	x	x	n	n	n	n
Cc1ccnc(NS(=O)(=O)c2ccc(Oc3ccccc3)cc2)c1	n	n	n	n	n	28µM
COc1ccc(CC(=O)N2CCN(c3ccccn3)CC2)cc1	n	n	n	n	n	20µM
COc1cc2c(cc1NC(=O)Nc1cccc(C)c1)oc1ccccc12	n	u	n	n[11.4 µM]	n	28µM
O=C(COc1ccc(S(=O)(=O)N2CCCCC2)cc1)N1CCCCCC1	n	n	n	n	n	31.6µM
COCC(=O)n1nc(-c2ccccc2)nc1NCc1ccccc1	n	n	n	n	n	x
N#Cc1sc(-c2cccc(Cl)c2)cc1N	x	x	x	x	n	x
O=C(O)c1ccc(C(c2c[nH]c3ccccc23)c2c[nH]c3ccccc23)cc1	x	x	x	x	n	x
COc1ccc(NC(=O)CSc2nc3ncccc3[nH]2)cc1OC	n	n	n	n	n	n
CCCC(c1nnnn1CC(=O)OCC)N(Cc1cc2c(C)cc(C)cc2[nH]c1=O)C1CCCC1 (stereo not given)	n	n	n	n	n	u
Cc1nn(-c2ccc(F)cc2)c2c1cc(C#N)c1nc3ccccc3n12	n	n	n	n[11.4 µM]	n	16µM
C/C=C(/C)C(=O)Nc1cccc(C2=NOC3(C2)C[C@H](C(N)=O)N(C(=O)c2ccc(Cl)cc2)C3)c1 (stereo not given in full)	14µM	n	n	n	n	n
CCOc1ccc(NC(=O)CC2C(=O)N(c3ccccc3)C(=O)N2Cc2ccco2)cc1 (stereo not given)	n	n	n	n	n	25µM
CCN(C(=O)c1cc2c(=O)[nH]c3ccc(C)cc3c2s1)c1ccc(F)cc1	n	n	n	n	n	n
NC(=O)c1ccccc1N=Cc1cccnc1	x	n	n	n	n	x
CCOc1ccc(C(=O)Nc2cccc3ccc(C)nc23)cc1Cl	x	x	x	x	n	x
Cc1cccn2c(=O)c(C=Nc3ccc(Cl)cc3)c(NCCO)nc12	n	n	n	n	n	28µM
SMILES	Mito fusion act	S-ASM inh	mIDH1 inhibitor	RGS4 inhibitor	LDHA block	ClpP mod
O=C(COC(=O)Cn1cc(C(F)(F)F)ccc1=O)Nc1ccc(Br)cc1F	n	n	n	n	n	25µM
CCCCN1CCc2c([nH]c3ccccc23)C1=O	n	n	n	n	n	20µM
CCC1(C)Cc2ccccc2-c2nc3n(c(=O)c21)CC(C(=O)O)S3 (stereo not given)	n	n	n	n	n	25µM
O=C(N/N=C/C=C/c1ccccc1)c1csc2ccccc12	x	x	x	x	n	x
CCN(CC)c1ccc(/C=N\NC(N)=O)cc1	n	n	n	n	n	25µM
O=C(Cn1nc(-c2ccccc2)ccc1=O)NCc1ccc(F)cc1Cl	x	x	n	n	n	n
CC1(C)CC(=O)c2cc(OCC(=O)NCCN3CCOCC3)ccc2O1	n	n	n	n[11.4 µM]	n	u
COCCn1c(=O)[nH]c2cc(C(=O)NCC3CCCO3)ccc2c1=O (stereo not given)	n	n	n	n	n	28µM
COc1cccc2c1cc1c(=O)n(CC(=O)N3CCN(c4cccc(C(F)(F)F)c4)CC3)nc(C)n12	x	x	n	n	n	15.8µM
Cc1cc(OCC(=O)NNC(=O)c2ccncc2)ccc1C(C)C	n	x	n	n	n	4µM
Cc1cc(C(=O)OCC(=O)Nc2ccccc2C(C)C)c2ccccc2n1	x	x	x	x	-40	x
COCCN1CCN(C(=O)c2cc(COc3ccc(F)c(F)c3)on2)CC1	n	n	n	n	n	n
CCNC(=S)NN1CCN(C)CC1	x	x	x	x	n	x
CC(C)Cc1nc(N2CCOCC2)c(C#N)c2c1COC(C)(C)C2	n	n	n	n	n	28µM
CCN1CCN(c2cc(-c3ccccc3)nc3cc(-c4cccc(F)c4)nn23)CC1	n	n	n	n	n	25µM
O=C(COC(=O)c1cc2ccccc2[nH]1)c1ccccc1	x	x	x	x	n	x
CN(C)CCNc1oc(-c2ccc(S(=O)(=O)N3CCCC3)cc2)nc1C#N	x	x	x	x	n	x
COc1cc2[nH]c3c(Cl)ncnc3c2cc1OC	n	n	n	n	n	u
CCN1CCN(CCNC(=O)CC2CCN(C(=O)c3cc(OC)c(OC)c(OC)c3)CC2)CC1	x	x	x	x	n	x
CCOc1cc(OCC)cc(C(=O)NCc2ccco2)c1	n	n	n	n	n	14.1µM
C[N+]1(CC[N+]2(C)CCCCC2)CCCCC1	x	x	x	x	n	x
O=C(Nc1ccc2nn(-c3ccccc3)nc2c1)c1ccco1	n	n	n	n	n	32µM
COC(=O)c1cc(C)nc2c1c(C)nn2-c1ccccc1	n	n	n	n	n	n
CCCCNC(=O)COC(=O)c1ccc(Cl)c(S(N)(=O)=O)c1	n	n	n	n	n	14µM
CCOc1ccc2nc(S(N)(=O)=O)sc2c1	n	n	n	n	-80	n
COc1cccc(N2CCN(C(=O)c3ccc(=O)oc3)CC2C)c1 (stereo not given)	n	n	n	n	n	28µM
